Reference: paper PMC12820563, “FoxP3 forms a head-to-head dimer in vivo and stabilizes its multimerization on adjacent microsatellites”
Over roughly 16,000 sequences, “rpm ratio (pull-down/input)” has its median near 0.5; the highest 2% begin near 5.5. Many of the other results were omitted from the sample, so the highest values are more common in it than they were.

Molecular target: T1, MBP-FoxP3dN (Mus musculus, UniProt Q99JB6 188-423)
T1 sequence: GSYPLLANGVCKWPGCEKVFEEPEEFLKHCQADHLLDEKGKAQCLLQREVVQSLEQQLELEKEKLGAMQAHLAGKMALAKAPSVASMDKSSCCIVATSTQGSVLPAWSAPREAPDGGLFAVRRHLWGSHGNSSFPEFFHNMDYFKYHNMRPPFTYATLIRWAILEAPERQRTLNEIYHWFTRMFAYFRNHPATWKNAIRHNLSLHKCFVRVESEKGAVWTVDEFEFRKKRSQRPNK
Test: PD-seq (MBP pull-down with sequencing); 20 mM Tris-HCl pH 7.5, 100 mM NaCl, 1.5 mM MgCl2, 0.4 uM protein, 0.1 uM dsDNA library, 30 min, room temperature, amylose pull-down; high values mean tight binding
Details: protein: recombinant; tags: His6-MBP; chain copies: 2; dsDNA, one strand shown
Method in brief: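 Binding is given as reads-per-million enrichment, pull-down over input, with replicates pooled. The bait was an N-terminus-lacking mouse FoxP3 or FoxP1 fragment with a His6-MBP tag, expressed in E. coli and used at 0.4 µM with 0.1 µM Klenow-filled degenerate double-stranded DNA library for 30 min at room temperature in Tris pH 7.5 buffer with NaCl and MgCl2. Amylose resin pull-down with three washes was followed by proteinase K release, PCR barcoding and Illumina sequencing.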

Sequence	binding signal
GATGATTGTTCTCCCAGCTGATGAATTTATATTATCGAGTAAACAAATTTTCCTAATCTTTCTGTTCAAGCGCCATCTAC	1.6 RPM ratio (pull-down/input)
GATGATTGTTCTCCCAGCTGATGAATTGAGTGCCTCGAGTAAACAAATTTTCCTAATCTTTCTGTTCAAGCGCCATCTAC	0.963 RPM ratio (pull-down/input)
GATGATTGTTCTCCCAGCTGATGAATTTGTATTATCGAGTAAACAAATTTTCCTAATCTTTCTGTTCAAGCGCCATCTAC	5.3 RPM ratio (pull-down/input)
GATGATTGTTCTCCCAGCTGATGAATTTACAACATCGAGTAAACAAATTTTCCTAATCTTTCTGTTCAAGCGCCATCTAC	1.26 RPM ratio (pull-down/input)
GATGATTGTTCTCCCAGCTGATGAATTCCTCCGTTCGAGTAAACAAATTTTCCTAATCTTTCTGTTCAAGCGCCATCTAC	0.255 RPM ratio (pull-down/input)
GATGATTGTTCTCCCAGCTGATGAATTCCGCAACTCGAGTAAACAAATTTTCCTAATCTTTCTGTTCAAGCGCCATCTAC	6.11 RPM ratio (pull-down/input)
GATGATTGTTCTCCCAGCTGATGAATTGATCAGGTCGAGTAAACAAATTTTCCTAATCTTTCTGTTCAAGCGCCATCTAC	0.232 RPM ratio (pull-down/input)
GATGATTGTTCTCCCAGCTGATGAATTATGTTTGTCGAGTAAACAAATTTTCCTAATCTTTCTGTTCAAGCGCCATCTAC	7.57 RPM ratio (pull-down/input)
GATGATTGTTCTCCCAGCTGATGAATTTTGTTGCTCGAGTAAACAAATTTTCCTAATCTTTCTGTTCAAGCGCCATCTAC	5.63 RPM ratio (pull-down/input)
GATGATTGTTCTCCCAGCTGATGAATTTGTTTTATCGAGTAAACAAATTTTCCTAATCTTTCTGTTCAAGCGCCATCTAC	6.46 RPM ratio (pull-down/input)
GATGATTGTTCTCCCAGCTGATGAATTGCCTCCATCGAGTAAACAAATTTTCCTAATCTTTCTGTTCAAGCGCCATCTAC	1.28 RPM ratio (pull-down/input)
GATGATTGTTCTCCCAGCTGATGAATTCGGCAGCTCGAGTAAACAAATTTTCCTAATCTTTCTGTTCAAGCGCCATCTAC	1.36 RPM ratio (pull-down/input)
GATGATTGTTCTCCCAGCTGATGAATTTGCGCCTTCGAGTAAACAAATTTTCCTAATCTTTCTGTTCAAGCGCCATCTAC	3.88 RPM ratio (pull-down/input)
GATGATTGTTCTCCCAGCTGATGAATTCTATACATCGAGTAAACAAATTTTCCTAATCTTTCTGTTCAAGCGCCATCTAC	0.559 RPM ratio (pull-down/input)
GATGATTGTTCTCCCAGCTGATGAATTCTTCGACTCGAGTAAACAAATTTTCCTAATCTTTCTGTTCAAGCGCCATCTAC	0.239 RPM ratio (pull-down/input)
GATGATTGTTCTCCCAGCTGATGAATTGTTTTGTTCGAGTAAACAAATTTTCCTAATCTTTCTGTTCAAGCGCCATCTAC	4.09 RPM ratio (pull-down/input)
GATGATTGTTCTCCCAGCTGATGAATTAGCCCATTCGAGTAAACAAATTTTCCTAATCTTTCTGTTCAAGCGCCATCTAC	0.4 RPM ratio (pull-down/input)
GATGATTGTTCTCCCAGCTGATGAATTGTAGGCGTCGAGTAAACAAATTTTCCTAATCTTTCTGTTCAAGCGCCATCTAC	0.778 RPM ratio (pull-down/input)
GATGATTGTTCTCCCAGCTGATGAATTTGTACTCTCGAGTAAACAAATTTTCCTAATCTTTCTGTTCAAGCGCCATCTAC	2.81 RPM ratio (pull-down/input)
GATGATTGTTCTCCCAGCTGATGAATTGCATCCCTCGAGTAAACAAATTTTCCTAATCTTTCTGTTCAAGCGCCATCTAC	4.21 RPM ratio (pull-down/input)
GATGATTGTTCTCCCAGCTGATGAATTGTAGACATCGAGTAAACAAATTTTCCTAATCTTTCTGTTCAAGCGCCATCTAC	0.874 RPM ratio (pull-down/input)

Sequence	binding signal
GATGATTGTTCTCCCAGCTGATGAATTATAGCCGTCGAGTAAACAAATTTTCCTAATCTTTCTGTTCAAGCGCCATCTAC	0.504 RPM ratio (pull-down/input)
GATGATTGTTCTCCCAGCTGATGAATTGTTTTGCTCGAGTAAACAAATTTTCCTAATCTTTCTGTTCAAGCGCCATCTAC	3.65 RPM ratio (pull-down/input)
GATGATTGTTCTCCCAGCTGATGAATTACTTCTATCGAGTAAACAAATTTTCCTAATCTTTCTGTTCAAGCGCCATCTAC	0.347 RPM ratio (pull-down/input)
GATGATTGTTCTCCCAGCTGATGAATTTTGCCTGTCGAGTAAACAAATTTTCCTAATCTTTCTGTTCAAGCGCCATCTAC	5.62 RPM ratio (pull-down/input)
GATGATTGTTCTCCCAGCTGATGAATTAGTTGTGTCGAGTAAACAAATTTTCCTAATCTTTCTGTTCAAGCGCCATCTAC	6.21 RPM ratio (pull-down/input)
GATGATTGTTCTCCCAGCTGATGAATTCGGGCATTCGAGTAAACAAATTTTCCTAATCTTTCTGTTCAAGCGCCATCTAC	4.9 RPM ratio (pull-down/input)
GATGATTGTTCTCCCAGCTGATGAATTTGCGTATTCGAGTAAACAAATTTTCCTAATCTTTCTGTTCAAGCGCCATCTAC	4.16 RPM ratio (pull-down/input)
GATGATTGTTCTCCCAGCTGATGAATTCAGCTCATCGAGTAAACAAATTTTCCTAATCTTTCTGTTCAAGCGCCATCTAC	0.381 RPM ratio (pull-down/input)
GATGATTGTTCTCCCAGCTGATGAATTTTTGCCTTCGAGTAAACAAATTTTCCTAATCTTTCTGTTCAAGCGCCATCTAC	2.86 RPM ratio (pull-down/input)
GATGATTGTTCTCCCAGCTGATGAATTGTACGTATCGAGTAAACAAATTTTCCTAATCTTTCTGTTCAAGCGCCATCTAC	0.769 RPM ratio (pull-down/input)
GATGATTGTTCTCCCAGCTGATGAATTGGGGCATTCGAGTAAACAAATTTTCCTAATCTTTCTGTTCAAGCGCCATCTAC	4.3 RPM ratio (pull-down/input)
GATGATTGTTCTCCCAGCTGATGAATTTATTTGTTCGAGTAAACAAATTTTCCTAATCTTTCTGTTCAAGCGCCATCTAC	6.33 RPM ratio (pull-down/input)
GATGATTGTTCTCCCAGCTGATGAATTCACTGTATCGAGTAAACAAATTTTCCTAATCTTTCTGTTCAAGCGCCATCTAC	0.627 RPM ratio (pull-down/input)
GATGATTGTTCTCCCAGCTGATGAATTGTGTTTCTCGAGTAAACAAATTTTCCTAATCTTTCTGTTCAAGCGCCATCTAC	4.32 RPM ratio (pull-down/input)
GATGATTGTTCTCCCAGCTGATGAATTGCATTCGTCGAGTAAACAAATTTTCCTAATCTTTCTGTTCAAGCGCCATCTAC	3.88 RPM ratio (pull-down/input)
GATGATTGTTCTCCCAGCTGATGAATTGAGCGCCTCGAGTAAACAAATTTTCCTAATCTTTCTGTTCAAGCGCCATCTAC	1.18 RPM ratio (pull-down/input)
GATGATTGTTCTCCCAGCTGATGAATTCGTAGCATCGAGTAAACAAATTTTCCTAATCTTTCTGTTCAAGCGCCATCTAC	1.31 RPM ratio (pull-down/input)
GATGATTGTTCTCCCAGCTGATGAATTGCGCCATTCGAGTAAACAAATTTTCCTAATCTTTCTGTTCAAGCGCCATCTAC	6.51 RPM ratio (pull-down/input)
GATGATTGTTCTCCCAGCTGATGAATTTTGCGCATCGAGTAAACAAATTTTCCTAATCTTTCTGTTCAAGCGCCATCTAC	1.98 RPM ratio (pull-down/input)
GATGATTGTTCTCCCAGCTGATGAATTCCTCGCATCGAGTAAACAAATTTTCCTAATCTTTCTGTTCAAGCGCCATCTAC	0.768 RPM ratio (pull-down/input)
GATGATTGTTCTCCCAGCTGATGAATTGCGGTCATCGAGTAAACAAATTTTCCTAATCTTTCTGTTCAAGCGCCATCTAC	1.01 RPM ratio (pull-down/input)

Sequence	binding signal
GATGATTGTTCTCCCAGCTGATGAATTGGTGGCTTCGAGTAAACAAATTTTCCTAATCTTTCTGTTCAAGCGCCATCTAC	0.748 RPM ratio (pull-down/input)
GATGATTGTTCTCCCAGCTGATGAATTCGACGCATCGAGTAAACAAATTTTCCTAATCTTTCTGTTCAAGCGCCATCTAC	0.992 RPM ratio (pull-down/input)
GATGATTGTTCTCCCAGCTGATGAATTGTTGCAATCGAGTAAACAAATTTTCCTAATCTTTCTGTTCAAGCGCCATCTAC	5.54 RPM ratio (pull-down/input)
GATGATTGTTCTCCCAGCTGATGAATTTTTTTTATCGAGTAAACAAATTTTCCTAATCTTTCTGTTCAAGCGCCATCTAC	0.295 RPM ratio (pull-down/input)
GATGATTGTTCTCCCAGCTGATGAATTATTTATTTCGAGTAAACAAATTTTCCTAATCTTTCTGTTCAAGCGCCATCTAC	2.74 RPM ratio (pull-down/input)
GATGATTGTTCTCCCAGCTGATGAATTAAACGCATCGAGTAAACAAATTTTCCTAATCTTTCTGTTCAAGCGCCATCTAC	1.19 RPM ratio (pull-down/input)
GATGATTGTTCTCCCAGCTGATGAATTTCCATTTTCGAGTAAACAAATTTTCCTAATCTTTCTGTTCAAGCGCCATCTAC	0.295 RPM ratio (pull-down/input)
GATGATTGTTCTCCCAGCTGATGAATTTCTGTCCTCGAGTAAACAAATTTTCCTAATCTTTCTGTTCAAGCGCCATCTAC	0.313 RPM ratio (pull-down/input)
GATGATTGTTCTCCCAGCTGATGAATTCGATATTTCGAGTAAACAAATTTTCCTAATCTTTCTGTTCAAGCGCCATCTAC	1.79 RPM ratio (pull-down/input)
GATGATTGTTCTCCCAGCTGATGAATTAACAATGTCGAGTAAACAAATTTTCCTAATCTTTCTGTTCAAGCGCCATCTAC	0.512 RPM ratio (pull-down/input)
GATGATTGTTCTCCCAGCTGATGAATTCGCGGCATCGAGTAAACAAATTTTCCTAATCTTTCTGTTCAAGCGCCATCTAC	0.76 RPM ratio (pull-down/input)
GATGATTGTTCTCCCAGCTGATGAATTATGCATTTCGAGTAAACAAATTTTCCTAATCTTTCTGTTCAAGCGCCATCTAC	7.25 RPM ratio (pull-down/input)
GATGATTGTTCTCCCAGCTGATGAATTTACAGGATCGAGTAAACAAATTTTCCTAATCTTTCTGTTCAAGCGCCATCTAC	0.329 RPM ratio (pull-down/input)
GATGATTGTTCTCCCAGCTGATGAATTTGTGATGTCGAGTAAACAAATTTTCCTAATCTTTCTGTTCAAGCGCCATCTAC	5.62 RPM ratio (pull-down/input)
GATGATTGTTCTCCCAGCTGATGAATTTTTTGACTCGAGTAAACAAATTTTCCTAATCTTTCTGTTCAAGCGCCATCTAC	0.273 RPM ratio (pull-down/input)
GATGATTGTTCTCCCAGCTGATGAATTTGTTTGCTCGAGTAAACAAATTTTCCTAATCTTTCTGTTCAAGCGCCATCTAC	7.54 RPM ratio (pull-down/input)
GATGATTGTTCTCCCAGCTGATGAATTCCGGCGTTCGAGTAAACAAATTTTCCTAATCTTTCTGTTCAAGCGCCATCTAC	1.07 RPM ratio (pull-down/input)
GATGATTGTTCTCCCAGCTGATGAATTTCAACTGTCGAGTAAACAAATTTTCCTAATCTTTCTGTTCAAGCGCCATCTAC	0.377 RPM ratio (pull-down/input)
GATGATTGTTCTCCCAGCTGATGAATTCAGCAGCTCGAGTAAACAAATTTTCCTAATCTTTCTGTTCAAGCGCCATCTAC	0.994 RPM ratio (pull-down/input)
GATGATTGTTCTCCCAGCTGATGAATTTGGATACTCGAGTAAACAAATTTTCCTAATCTTTCTGTTCAAGCGCCATCTAC	1.85 RPM ratio (pull-down/input)
GATGATTGTTCTCCCAGCTGATGAATTTCTGTGTTCGAGTAAACAAATTTTCCTAATCTTTCTGTTCAAGCGCCATCTAC	0.716 RPM ratio (pull-down/input)
